Assay results as given in PubChem BioAssay AID1159580 (chemical genetic matrix, 2015).
Several values for one entry are separate records, joined by “and”; a condition that tells them apart may be missing. Equal entries are not always repeated. Screen size: about 5,500 compounds; about 2,000 (36%) were called active. Roughly 18% stayed inconclusive and do not appear here. Rule as the data show it: active = normalized growth mostly below about 0.91 (no sharp cut-off); inconclusive = no clear call, values can overlap the other calls; inactive = mostly above about 0.92. Some of the results follow.

Assay: chemical genetic growth profiling, strain panel (AID 1159580);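 also: tested at 20 µM; growth read once vehicle control cultures reached saturation at 30 °C; 1 = growth at the plate median or of vehicle wells; lower values mean less growth of the strain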
Details: S. cerevisiae deletion strains, growth OD

Measured: normalized growth

CCC(C)C(=O)O[C@@H]1C[C@@]2(C)[C@H](c3ccoc3)OC(=O)CC23OC2(C)O[C@]14[C@]1(C)[C@@H](CC(=O)OC)C5(C)CC1(O)[C@](O)(C5OC(=O)C1(C)OC1C)[C@@H](OC(C)=O)[C@]34O2 (some centres undefined)
active: locus YDR137W, strain rgp1, hits give low values 0.726 | locus YLR262C, strain YPT6 (second series), hits give low values 0.711 | locus YLR262C, strain YPT6, hits give low values 0.602
inactive: locus YAL013W, strain DEP1, hits give low values 1.02 | locus YAL021C, strain ccr4, hits give low values 0.996 | locus YAL026C, strain drs2, hits give low values 0.988 | locus YAL030W, strain snc1, hits give low values 0.991 | locus YBL061C, strain skt5, hits give low values 1 | locus YBR009C, strain hhf1, hits give low values 1.01 | locus YBR021W, strain FUR4, hits give low values 1.03 | locus YBR023C, strain chs3, hits give low values 1.01 | locus YBR171W, strain sec66, hits give low values 0.978 | locus YBR229C, strain ROT2, hits give low values 1.01 | locus YBR231C, strain swc5, hits give low values 0.995 | locus YBR279W, strain paf1, hits give low values 1 | locus YCL011C, strain gbp2, hits give low values 0.983 | locus YCL016C, strain dcc1, hits give low values 1.01 | locus YCL029C, strain bik1, hits give low values 1.02 | locus YCL061C, strain MRC1, hits give low values 1.01 | locus YCL069W, strain vba3, hits give low values 0.98 | locus YCR088W, strain abp1, hits give low values 0.995 | locus YDL005C, strain med2, hits give low values 0.978 | locus YDL035C, strain GPR1, hits give low values 0.963 | locus YDL040C, strain nat1, hits give low values 0.982 | locus YDL074C, strain BRE1, hits give low values 0.994 | locus YDL101C, strain DUN1, hits give low values 1.02 | locus YDL185W, strain tfp1, hits give low values 1.02 | locus YDL192W, strain arf1, hits give low values 0.995 | locus YDR001C, strain nth1, hits give low values 0.997 | locus YDR069C, strain doa4, hits give low values 1.01 | locus YDR101C, strain arx1, hits give low values 1.02 | locus YDR159W, strain sac3, hits give low values 1.02 | locus YDR162C, strain NBP2, hits give low values 0.979 | locus YDR195W, strain ref2 0.969 | locus YDR297W, strain sur2, hits give low values 0.995 | locus YDR318W, strain mcm21, hits give low values 1.02 | locus YDR334W, strain swr1, hits give low values 0.983 | locus YDR335W, strain msn5, hits give low values 0.992 | locus YDR388W, hits give low values 1.02 | locus YDR392W, strain spt3, hits give low values 0.918 | locus YDR502C, strain sam2, hits give low values 1.03 | locus YEL003W, strain gim4, hits give low values 0.993 | locus YEL037C, strain rad23, hits give low values 0.995 | locus YEL061C, strain CIN8 (second series), hits give low values 0.988 | locus YEL061C, strain CIN8, hits give low values 1 | locus YER015W, strain faa2, hits give low values 1 | locus YER016W, strain bim1, hits give low values 0.995 | locus YER110C, hits give low values 1.02 | locus YER111C, strain swi4, hits give low values 0.976 | locus YER155C, strain BEM2 (second series), hits give low values 1 | locus YER155C, strain BEM2, hits give low values 1.01 | locus YER167W, strain BCK2, hits give low values 1 | locus YFR010W, strain ubp6, hits give low values 0.985 | locus YGL078C, strain dbp3, hits give low values 1.05 | locus YGL086W, strain mad1, hits give low values 1.01 | locus YGL167C, strain pmr1, hits give low values 0.995 | locus YGL173C, strain kem1, hits give low values 0.993 | locus YGL227W, strain vid30, hits give low values 0.994 | locus YGL240W, strain doc1, hits give low values 0.977 | locus YGL248W, strain PDE1, hits give low values 1.01 | locus YGL253W, strain hxk2, hits give low values 0.952 | locus YGR078C, strain PAC10, hits give low values 1.02 | locus YGR135W, strain pre9, hits give low values 1.04 | locus YGR229C, strain SMI1, hits give low values 1.03 | locus YGR252W, strain gcn5, hits give low values 1.04 | locus YHR013C, strain ard1, hits give low values 0.984 | locus YHR027C, strain rpn1, hits give low values 0.996 | locus YHR030C, strain SLT2, hits give low values 1.02 and 0.954 | locus YHR079C, strain IRE1 (second series), hits give low values 1.02 | locus YHR079C, strain IRE1, hits give low values 0.962 | locus YHR094C, strain hxt1, hits give low values 1.02 | locus YHR129C, strain ARP1, hits give low values 1 | locus YHR142W, strain chs7, hits give low values 0.984 | locus YHR200W, strain rpn10, hits give low values 1.02 | locus YIL066C, strain RNR3, hits give low values 0.999 | locus YIL073C, strain SPO22, hits give low values 1.04 | locus YIL125W, strain kgd1, hits give low values 1.02 | locus YIR030C, strain dcg1, hits give low values 1.02 | locus YJL092W, strain hpr5, hits give low values 0.986 | locus YJL095W, strain BCK1 (second series), hits give low values 1 | locus YJL095W, strain BCK1, hits give low values 1.01 and 0.948 | locus YJL115W, strain asf1, hits give low values 1 | locus YJL129C, strain trk1, hits give low values 0.983 | locus YJL134W, strain LCB3, hits give low values 1.01 | locus YJL154C, strain vps35, hits give low values 0.993 | locus YJL164C, strain tpk1, hits give low values 1.01 | locus YJL166W, strain qcr8, hits give low values 0.987 | locus YJL168C, strain set2, hits give low values 1.02 | locus YJL187C, strain SWE1 (second series), hits give low values 1.02 | locus YJL187C, strain SWE1, hits give low values 1 | locus YJR066W, strain TOR1, hits give low values 0.912 | locus YJR075W, strain HOC1, hits give low values 1.02 | locus YKL009W, strain mrt4, hits give low values 0.989 | locus YKL068W, hits give low values 1 | locus YKL085W, strain MDH1 (second series), hits give low values 1 | locus YKL085W, strain MDH1, hits give low values 1 | locus YKL160W, strain elf1, hits give low values 1.02 | locus YKR001C, strain vps1, hits give low values 1.01 | locus YKR026C, strain gcn3, hits give low values 1 | locus YKR091W, strain srl3, hits give low values 0.996 | locus YLL001W, strain dnm1, hits give low values 1.01 | locus YLL026W, hits give low values 1 | locus YLL041C, strain sdh2, hits give low values 0.987 | locus YLR027C, strain aat2, hits give low values 1.01 | locus YLR039C, strain RIC1, hits give low values 0.683 | locus YLR058C, strain SHM2, hits give low values 1 | locus YLR102C, strain apc9, hits give low values 1.03 | locus YLR113W, strain HOG1, hits give low values 1 | locus YLR221C, strain rsa3, hits give low values 0.978 | locus YLR258W, strain gsy2, hits give low values 0.988 | locus YLR268W, strain sec22, hits give low values 0.995 | locus YLR320W, strain mms22, hits give low values 0.979 | locus YLR330W, strain CHS5, hits give low values 1.02 | locus YLR342W, strain FKS1 (second series), hits give low values 0.981 | locus YLR342W, strain FKS1, hits give low values 0.977 | locus YLR357W, strain rsc2, hits give low values 1.01 | locus YLR370C, strain arc18, hits give low values 0.971 | locus YLR371W, strain rom2, hits give low values 1.01 | locus YLR384C, strain iki3, hits give low values 1.01 | locus YLR418C, strain cdc73, hits give low values 1.01 | locus YML016C, strain PPZ1, hits give low values 1 | locus YML032C, strain rad52, hits give low values 1.01 | locus YML120C, strain ndi1, hits give low values 0.992 | locus YML124C, strain tub3, hits give low values 1.01 | locus YMR058W, strain fet3, hits give low values 1.01 | locus YMR078C, strain ctf18, hits give low values 1.02 | locus YMR125W, strain sto1, hits give low values 0.991 | locus YMR129W, hits give low values 0.999 | locus YMR205C, strain PFK2, hits give low values 1.01 | locus YMR223W, strain ubp8, hits give low values 1.02 | locus YMR231W, strain pep5, hits give low values 0.945 | locus YMR307W, strain GAS1, hits give low values 0.925 | locus YNL067W, strain RPL9B, hits give low values 1.03 | locus YNL071W, strain lat1, hits give low values 0.994 | locus YNL183C, strain NPR1, hits give low values 0.928 | locus YNL209W, strain ssb2, hits give low values 0.995 | locus YNL233W, strain BNI4, hits give low values 1.03 | locus YNL248C, strain rpa49, hits give low values 0.975 | locus YNL250W, strain rad50, hits give low values 1.05 | locus YNL271C, strain bni1, hits give low values 1.02 | locus YNL298W, strain CLA4, hits give low values 1.02 | locus YNL307C, strain MCK1, hits give low values 1.03 | locus YNL322C, strain KRE1 (second series), hits give low values 0.984 | locus YNL322C, strain KRE1, hits give low values 1.02 | locus YNR049C, strain mso1, hits give low values 0.999 | locus YNR052C, strain pop2, hits give low values 1.03 | locus YOL012C, strain htz1 0.597 | locus YOL147C, strain pex11, hits give low values 1.02 | locus YOR001W, strain rrp6, hits give low values 0.941 | locus YOR061W, strain CKA2, hits give low values 1 | locus YOR069W, strain VPS5, hits give low values 1.01 | locus YOR070C, strain gyp1, hits give low values 0.994 | locus YOR080W, strain dia2, hits give low values 0.985 | locus YOR083W, strain WHI5, hits give low values 1.03 | locus YOR106W, strain vam3, hits give low values 1.02 | locus YOR136W, strain idh2, hits give low values 0.999 | locus YOR144C, strain elg1, hits give low values 1.02 | locus YOR184W, strain ser1, hits give low values 0.996 | locus YOR231W, strain MKK1, hits give low values 0.978 | locus YOR265W, strain rbl2, hits give low values 0.994 | locus YOR270C, strain vph1, hits give low values 0.779 | locus YOR290C, strain snf2, hits give low values 1 | locus YOR316C, strain cot1, hits give low values 1.02 | locus YPL051W, strain arl3, hits give low values 1.01 | locus YPL078C, strain atp4, hits give low values 1.01 | locus YPL106C, strain sse1, hits give low values 1.02 | locus YPL240C, strain hsp82, hits give low values 0.989 | locus YPL241C, strain CIN2, hits give low values 1.01 | locus YPL256C, strain CLN2, hits give low values 0.965 | locus YPR119W, strain clb2, hits give low values 1.01 | locus YPR141C, strain kar3, hits give low values 1.03 | locus YPR163C, strain tif3, hits give low values 1.02 | locus YPR167C, strain met16, hits give low values 1.02 | strain wtn01, hits give low values 1
